Compound activity (PubChem BioAssay)
An excerpt weighted towards active compounds, which were near 6% of everything screened.
D1 PAM: enhances dopamine response at the human D1 receptor | P21728 | HEK293 TREx D1 cells, calcium flux, dopamine EC20 potentiation | potentiation, % at 10 µM | actives 0.036% (n = 360,000) | AID 504651; in the data active = potentiation above about 30%; also: 0% is about no effect
Target sequence (P21728 whole entry, looked up): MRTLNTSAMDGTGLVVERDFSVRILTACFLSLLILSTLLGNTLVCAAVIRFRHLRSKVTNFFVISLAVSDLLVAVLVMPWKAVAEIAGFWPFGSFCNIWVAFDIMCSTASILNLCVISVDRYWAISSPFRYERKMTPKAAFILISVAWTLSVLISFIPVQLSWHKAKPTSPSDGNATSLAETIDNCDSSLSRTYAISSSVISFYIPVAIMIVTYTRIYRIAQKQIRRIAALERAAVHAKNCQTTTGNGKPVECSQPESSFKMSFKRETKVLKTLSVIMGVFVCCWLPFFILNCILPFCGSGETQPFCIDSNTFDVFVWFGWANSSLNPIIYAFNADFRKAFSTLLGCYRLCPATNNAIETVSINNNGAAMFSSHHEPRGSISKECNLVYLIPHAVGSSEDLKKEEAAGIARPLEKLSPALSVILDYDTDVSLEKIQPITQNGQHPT
D3 antag: antagonists of human D3 dopamine receptor. P35462. D3R cells, DiscoveRx beta-arrestin luminescence, antagonist mode; active compounds read low. max response, negative = inhibition, %. actives 2.5% (n = 360,000); in the data active = max response below about -50%; also: % is scaled to controls: 0 for no effect and ±100 for the full control effect
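Cells expressing the human receptor were seeded at 1500 cells/well, incubated overnight at 37 degrees C in 5% CO2, then exposed to library compounds with dopamine controls for 90 minutes at 37 degrees C before luminescent detection.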
D1 agonist: activates the human D1 dopamine receptor; P21728; HEK293 T-REx D1 cells, calcium flux, agonist mode; activation, % at 2 µM; actives 1% (n = 360,000); AID 504660; in the data active = activation above about 30%; also: 0% is about no effect
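Inducible HEK293 T-REx D1 cells, force-coupled to calcium signalling, were plated at 4000 cells/well with tetracycline and held overnight at 30 C. After no-wash calcium dye loading, compound-evoked calcium rise over 180 s flagged agonists.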
D1 antagonist: blocks dopamine activation of the human D1 receptor | activity change, negative = inhibition, % at 10 µM | HEK293 TREx D1 cells, calcium flux, dopamine EC80; active compounds read low | P21728 | actives 3.2% (n = 360,000) | AID 504652; in the data active = activity change below about -30%; also: % is scaled to controls: 0 for no effect and ±100 for the full control effect
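Antagonism measured as reduced calcium response to an EC80 dopamine addition following 180 s compound pre-read; cells were inducible HEK293 Trex D1 plated overnight at 30 C, read kinetically at 1 cycle/sec.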
DRD3 agonist: D3 dopamine receptor (human) agonism; actives 0.58% (n = 410,000); AID 652048; max activation, %; D3R DiscoveRx beta-arrestin cells, luminescence, 90 min; in the data active = max activation above about 30%; also: 0% is about no effect
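Agonist mode: compounds and dopamine controls were applied to plated cells for 90 min at 37 degrees C after an overnight attachment at 1500 cells/well. Luminescent read-out followed 30 - 60 minutes at room temperature with DiscoveRx detection reagent.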
The depositor's hits bear a star; . = not tested or not shown; ! = not confirmed by another sample.

SMILES | D1 PAM | D3 antag | D1 agonist | D1 antagonist | DRD3 agonist
CCc1ccc(C(=O)C(C)OC(=O)Cc2n[nH]c(=O)c3ccccc23)cc1 (centres undefined) | 31* | 9 | 3 | -17 | 13
COC(=O)C1CCN(S(=O)(=O)CCNC(=O)c2ccccc2)CC1 | . | -6 | . | . | 6
O=C(Nc1ccc2[nH]ncc2c1)C1CCC1 | -4 | -6 | 3 | 4 | 2
Cc1ccc(S(=O)(=O)c2cn(Cc3ccccc3)c3cc(N4CCCCC4)c(F)cc3c2=O)cc1 | -3 | . | -1 | -12 | 0
CCOc1ccccc1NC(=S)N1CCCCCC1 | 4 | 3 | 9 | -37* | 1
COC(=O)c1ccccc1OCCCCN1CC(C)OC(C)C1 (centres undefined) | -1 | -29 | 5 | 6 | 0
CC(C)N=C(NC#N)SCC(=O)NC(C)(C)C | -5 | 8 | 2 | 10 | -1
S=C(NCc1ccncc1)Nc1ccccc1 | -5 | -6 | -1 | . | -4
O=C(Nc1c(-c2ccccc2)nc2ccccn12)c1ccccc1F | -4 | 8 | 2 | -75*! | 0
CCOc1ccc(-c2cn3c(n2)sc2cc(C(=O)NCCC4=CCCCC4)ccc23)cc1 | -3 | . | 2 | 0 | 5
COC(=O)c1cc(S(=O)(=O)N2CCN(c3ccc(OC)cc3)CC2)c[nH]1 | -3 | . | 7 | 1 | 11
Cc1ccc(C(=O)NC2CC3CCCC(C2)N3Cc2ccccc2)cc1 (centres undefined) | -9 | -80* | -1 | -84* | -30
CCOc1ccc(CNS(=O)(=O)c2cc3c(cc2C)NC(=O)CO3)cc1OC | -1 | . | 1 | 2 | 3
Cc1ccc(NC(=O)C(C)N=C2NS(=O)(=O)c3ccccc32)cc1F (centres undefined) | -10 | -56* | 5 | -12 | -27
COc1cccc(NC(=O)c2oc3ccccc3c2NC(C)=O)c1 | -8 | -55* | 4 | -12 | -33
CCCCCCN1N=C(C)C(C(=O)c2ccc(Cl)cc2)C1=O (centres undefined) | 0 | -83* | 7 | -17 | 2
COCCNCC(O)CON=C1c2ccccc2-c2ccccc21 (centres undefined) | -3 | -1 | 7 | 3 | -10
O=C(Cc1csc(-c2ccc(Cl)cc2)n1)Nc1cccc(S(=O)(=O)NC2=NCCC2)c1 | -3 | -20 | -1 | -16 | -13
Cc1ccc(S(=O)(=O)N2CCCC2C(=O)OCc2nc3ccccc3s2)cc1 (centres undefined) | -3 | -22 | 45* | 1 | -8
COc1cccc(NS(=O)(=O)c2ccc3c(c2)NC(=O)C(C)S3)c1 (centres undefined) | 7 | 10 | 13 | 0 | 3
O=C(CNC(=O)c1ccccc1Br)N/N=C\c1cc([N+](=O)[O-])cc(Br)c1O | -4 | -76* | 1 | -10 | -27
COc1ccccc1CN(Cc1ccco1)S(=O)(=O)c1ccc(-n2cnnn2)c(OC)c1 | -10 | -10 | 9 | -33* | -5
CN(CC(=O)Nc1cc(S(=O)(=O)N2CCCC2)ccc1Cl)Cc1ccc2c(c1)OCO2 | -8 | -28 | 4 | -37* | -19
COc1ccc(CNC(=O)C(=O)NCC2OCCN2S(=O)(=O)c2ccccc2)cc1 (centres undefined) | . | -19 | . | . | -4
CC(=O)Nc1ccc(S(=O)(=O)N2CCSC2c2ccco2)cc1 (centres undefined) | -6 | -21 | 4 | 1 | -20
SMILES | D1 PAM | D3 antag | D1 agonist | D1 antagonist | DRD3 agonist
CC(=O)c1ccc(OCc2cn(CC(=O)c3ccc(O)cc3)nn2)c(C)c1 | . | -24 | . | . | -6
CC1CCN(CCc2nc3cc(NC(=O)Nc4ccccc4)ccc3n2C)CC1 | -3 | -60* | 4 | 7 | -5
O=C(COC(=O)CCc1ccc(S(=O)(=O)N2CCOCC2)cc1)Nc1ccc(Cl)cn1 | -8 | 8 | 36*! | -8 | 1
Cn1c(C(=O)NCCN2CCN(Cc3ccccc3)CC2)cc2c(=O)n(C)c3ccccc3c21 | -5 | -93* | 2 | -5 | -14
Fc1ccc(CCn2c(Cn3c(-c4cnccn4)nc4ccccc43)nc3ccccc32)cc1 | . | -59* | . | . | -14
CC(N)=Nc1ccc([N+](=O)[O-])cc1 | 2 | -20 | 4 | -1 | 2
COc1ccc(CNCCS(=O)(=O)NC2CCCCC2)cc1 | . | -53* | . | . | -44
CCc1ccc(S(=O)(=O)NCc2cccs2)cc1 | -10 | -65* | 6 | -21 | -5
